Test results as given in PubChem BioAssay AID1964107 (National Center for Advancing Translational Sciences (NCATS), 2024).
Screen size: about 31,000 compounds; about 360 (1.2%) were called active. About 8% were inconclusive and are not listed. Calls follow the shape of the full dose curve. What follows is part of a selection rich in actives, with near analogues and random picks from the rest. Entries that show only a call come without a potency.
Also: nearly all actives have a fitted effect of over 60% in size.
Potency is read from the fitted curve at half-maximal effect.

These compounds were tested against Polyprotein P1234 (Chikungunya virus (strain S27-African prototype)) (UniProt Q8JUX6) (assay: Primary qHTS for inhibitors of NSP2Pro chikungunya virus (CHIKV)). Conditions: FRET peptide cleavage, fluorescence 1 h; series mostly up to 24.9 µM.
Sequence of Polyprotein P1234 (Chikungunya virus (strain S27-African prototype)) (Q8JUX6 whole entry, looked up): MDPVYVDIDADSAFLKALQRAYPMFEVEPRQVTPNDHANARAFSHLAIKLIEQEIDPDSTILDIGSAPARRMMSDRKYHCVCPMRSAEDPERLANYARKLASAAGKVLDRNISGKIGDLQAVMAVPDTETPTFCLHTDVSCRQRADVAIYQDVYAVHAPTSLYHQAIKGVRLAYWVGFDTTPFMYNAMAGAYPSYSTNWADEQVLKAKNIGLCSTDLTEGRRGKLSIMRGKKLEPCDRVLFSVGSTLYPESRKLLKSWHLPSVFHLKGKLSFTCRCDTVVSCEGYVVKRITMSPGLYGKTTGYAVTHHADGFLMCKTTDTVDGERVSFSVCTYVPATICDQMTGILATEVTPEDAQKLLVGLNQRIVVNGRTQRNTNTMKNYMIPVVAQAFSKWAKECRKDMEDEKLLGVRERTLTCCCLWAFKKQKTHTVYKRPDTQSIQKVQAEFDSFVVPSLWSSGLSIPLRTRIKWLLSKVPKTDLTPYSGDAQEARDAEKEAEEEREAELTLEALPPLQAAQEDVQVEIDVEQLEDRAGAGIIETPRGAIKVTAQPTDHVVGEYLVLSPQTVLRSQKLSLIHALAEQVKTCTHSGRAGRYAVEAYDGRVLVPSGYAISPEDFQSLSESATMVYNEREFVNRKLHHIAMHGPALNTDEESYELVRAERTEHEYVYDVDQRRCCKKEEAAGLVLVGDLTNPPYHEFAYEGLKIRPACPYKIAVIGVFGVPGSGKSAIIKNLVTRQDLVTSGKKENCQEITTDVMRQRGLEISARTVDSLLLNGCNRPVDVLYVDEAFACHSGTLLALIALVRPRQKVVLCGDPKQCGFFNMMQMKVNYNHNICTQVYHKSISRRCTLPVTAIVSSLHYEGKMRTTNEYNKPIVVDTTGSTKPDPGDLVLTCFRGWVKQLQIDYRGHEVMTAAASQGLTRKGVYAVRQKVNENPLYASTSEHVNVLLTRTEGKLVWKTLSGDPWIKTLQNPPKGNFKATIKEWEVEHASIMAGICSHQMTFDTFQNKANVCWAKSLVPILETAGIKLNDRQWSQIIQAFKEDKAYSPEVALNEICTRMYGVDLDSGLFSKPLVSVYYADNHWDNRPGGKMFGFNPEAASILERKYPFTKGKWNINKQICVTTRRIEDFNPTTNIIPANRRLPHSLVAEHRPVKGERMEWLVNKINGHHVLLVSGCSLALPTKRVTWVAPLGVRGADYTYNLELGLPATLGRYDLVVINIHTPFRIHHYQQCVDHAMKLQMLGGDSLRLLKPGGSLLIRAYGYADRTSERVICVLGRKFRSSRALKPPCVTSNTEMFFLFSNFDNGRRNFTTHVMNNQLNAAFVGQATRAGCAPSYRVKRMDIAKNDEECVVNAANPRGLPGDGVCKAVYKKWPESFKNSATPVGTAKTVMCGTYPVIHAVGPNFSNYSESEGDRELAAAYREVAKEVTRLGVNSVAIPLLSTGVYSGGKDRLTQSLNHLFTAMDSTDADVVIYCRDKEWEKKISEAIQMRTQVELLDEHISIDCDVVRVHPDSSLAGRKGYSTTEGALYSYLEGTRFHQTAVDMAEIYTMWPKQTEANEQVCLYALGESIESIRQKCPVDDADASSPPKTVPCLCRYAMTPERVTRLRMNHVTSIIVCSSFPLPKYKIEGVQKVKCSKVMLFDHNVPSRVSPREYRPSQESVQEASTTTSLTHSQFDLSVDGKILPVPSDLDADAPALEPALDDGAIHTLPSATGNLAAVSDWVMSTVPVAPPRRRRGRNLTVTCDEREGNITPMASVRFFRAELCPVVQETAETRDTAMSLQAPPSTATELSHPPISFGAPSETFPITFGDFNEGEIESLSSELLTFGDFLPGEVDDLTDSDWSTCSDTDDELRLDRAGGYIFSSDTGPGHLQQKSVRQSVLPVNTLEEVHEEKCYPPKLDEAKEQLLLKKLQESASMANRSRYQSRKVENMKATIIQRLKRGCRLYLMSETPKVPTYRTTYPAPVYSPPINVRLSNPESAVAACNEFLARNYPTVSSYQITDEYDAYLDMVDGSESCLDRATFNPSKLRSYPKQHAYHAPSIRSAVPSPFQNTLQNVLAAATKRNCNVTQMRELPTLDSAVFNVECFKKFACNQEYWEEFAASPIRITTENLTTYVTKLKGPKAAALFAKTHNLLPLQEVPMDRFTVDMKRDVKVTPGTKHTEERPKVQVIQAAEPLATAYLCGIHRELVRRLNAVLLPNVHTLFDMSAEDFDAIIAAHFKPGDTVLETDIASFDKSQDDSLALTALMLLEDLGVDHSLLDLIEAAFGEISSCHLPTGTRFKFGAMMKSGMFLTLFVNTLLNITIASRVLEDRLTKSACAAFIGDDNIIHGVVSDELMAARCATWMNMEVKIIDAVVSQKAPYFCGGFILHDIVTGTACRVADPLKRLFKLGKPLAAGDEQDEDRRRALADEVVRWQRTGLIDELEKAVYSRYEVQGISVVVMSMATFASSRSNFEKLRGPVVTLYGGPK
Excerpt: PI: Natalia J. Martinez Ph.D. National Center for Advancing Translational Sciences (NCATS), National Institute of Health (NIH), Rockville, Maryland Chikungunya virus (CHIKV) is a mosquito-borne RNA virus that has emerged as one of the most important global arboviral threats in the last decade. Although the first CHIKV vaccine has recently been FDA approved for use in healthy adults at increased risk, to date, there are no available antiviral drugs for CHIKV infection. CHIKV nsP2 protease plays a crucial role in the processing of the viral polypeptide precursor to release enzymes required for viral replication, thus making it a promising drug target for antiviral discovery. Here, we established a high-throughput pipeline to identify small molecule inhibitors of nsP2 proteolytic activity. The pipeline is composed of a suite of 1,536-well in vitro assays to support quantitative high-throughput (qHTS) screening campaigns. Specifically, we developed a fluorescence resonance energy transfer (FRET)-based assay using a fluorogenic peptide substrate encompassing an endogenous cleavage site and purified recombinant protease domain (nsP2pro). Using this assay, we interrogated ~37,000 small molecules, including those in drug repurposing libraries as well as chemically diverse and medicinal chemistry-friendly compounds. Hits were selected for follow-up validation against full-length nsP2 and an additional peptide. FRET-based 1,536-well assays for papain, hepatitis C virus NS3-4A, and human furin proteases were implemented to characterize compound selectivity. […] Novel compounds were identified to be potential nsP2 inhibitors and molecular docking analyses were performed to explain the binding mode of selected hits. In vitro antiviral activity was evaluated for a subset of compounds using a high-throughput CHIKV infection assay. To our knowledge, the pipeline presented here is unprecedented for CHIKV antiviral discovery research.
PROTOCOL TABLE (as described by Inglese J, Shamu CE and Guy RK. 2007) SEQUENCE No. (e.g., 1, 2, 3, etc.); […] (e.g., Cells, Incubation, Reagent, etc.); VALUE; DESCRIPTION. 1; Control / Compound; 20 nL; Echo 655 acoustic dispenser, Greiner 1536-well solid bottom black plate. 2; Enzyme; 4 uL; BioRAPTR FRD liquid dispenser (Beckman Coulter). 3; Incubation; 15 min; room temperature. 4; Reagent; 4 uL; 2.5 uM Peptide 2 substrate. 5; Incubation; 1 hr; room temperature. 6; Detection; Fluorescence; WiewLux microplate reader (PerkinElmer), 525 nm excitation, 598/25 nm emission. NOTES (numbers refer to sequence numbers above). 1. Briefly, 20 nL DMSO, positive control ZnAc (20nM final concentration), and test compounds were transferred into a 1,536-well solid bottom black plate (789176-F, Greiner One) via Echo 655 acoustic dispenser (Beckman Coulter). For primary screens, compounds were tested at 7 concentrations, 1:3 dilution points ranging from 25 uM to 34 nM. Follow-up confirmatory screens were carried out at 11 concentrations, 1:3 dilution points from 25 uM to 0.42 nM. 2. Four uL nsP2pro enzyme mix (150 nM final concentration) in 10 mM Tris-HCl pH 8.0 with 0.01% Tween 20 assay buffer was dispensed into the plate using a BioRAPTR FRD liquid dispenser (Beckman Coulter). 3. The plate was incubated at room temperature (protected from light) for 15 min 4. Four microliter of peptide 2 substrate (2.5 uM final concentration) in assay buffer was added to the plate. 5. After 1 hour, plates were immediately read on a ViewLux high-throughput CCD imager (Exposure = 10 sec, Gain = High, Speed = Slow, Binning = 2X). The above assay was also incorporated in the NCATS HTS facility41, which allowed for robotic liquid and compound dispensing, microplate handling, and fluorescence reading.. REFERENCE: Inglese J, Shamu CE and Guy RK, Reporting data from high throughput screening of small molecule libraries, Nature Chemical Biology, 2007, 3(8): 438-441. doi.org/10.1038/nchembio0807-438.
In the case of CCOc1ccc(CCNC(=O)c2cc3ccccc3n2Cc2cccc(C)c2)cc1OCC, the Potency is reported as “inactive”.
COc1cccc(-n2ccn(CC(=O)NCc3ccc(C)cc3)c(=O)c2=O)c1 was tested, and the Potency was “inactive”.
With CN1CCN(C(=O)c2ccc(-c3cnc4c(O)ccc(C(=O)O)c4c3)cc2)CC1 the Potency was “inactive”.
In the case of CCN(CC)c1cc(CCC(=O)NCc2cc(F)ccc2F)ccn1, the Potency is reported as “inactive”.
For O=C(CCc1cn(Cc2ccc(F)cc2)c2ccccc12)NC1CCCCC1, the Potency was “inactive”.
With Cc1ccsc1C(=O)C1CCCN(Cc2ccc(OC(C)C)c(CO)c2)C1 (stereo unspecified) the Potency was “inactive”.
With O=C1C(F)N([S+](=O)([O-])c2ccc3c(c2)OCCO3)CCN1[S+](=O)([O-])c1c(F)cccc1F (stereo unspecified) the Potency was “inactive”.
O=C(Nc1ncc(Cc2ccc(C(F)(F)F)cc2)s1)c1cnc(-c2ccccc2)o1 was tested, and the Potency was “inactive”.
With O=C(CN1CCOC1=O)N1CCn2nc(C(O)Cc3ccccc3)cc2C1 (stereo unspecified) the Potency was “inactive”.
Cn1nnnc1Sc1ncnc2n[nH]c(-c3cccc(S(C)(=O)=O)c3)c12 was tested, and the Potency was 2.82 µM (active).
Cc1cc(F)ccc1NC(=O)CCC1CCCN(C(=O)c2ccc(Cl)s2)C1 (stereo unspecified) was tested, and the Potency was “inactive”.
In the case of CC(C)c1nccn1CCCNc1nc(-c2ccncc2)nc2c1cnn2C, the Potency is reported as “inactive”.
In the case of COc1ccc(/C=C2/C(=O)Nc3ccccc32)cc1O, the Potency is reported as “inactive”.
With COc1ccc(CNC(=O)c2cc3c(s2)CN(C2CC2)C3)cc1OC the Potency was “inactive”.
With Cc1noc(C)c1S(=O)(=O)N1CC(C(=O)NC2CCCCC2)C2(CCOCC2)C1 (stereo unspecified) the Potency was “inactive”.
For CC(Nc1ncnc2ccc(-c3ccc4c(c3)OCO4)cc12)c1ccco1 (stereo unspecified), the Potency was “inactive”.
With Cc1ccccc1-c1nc(NCc2ccc(-c3cccnc3)cc2)c2ccccc2n1 the Potency was “inactive”.
For Cc1cc(C(=O)Nc2cccc(C(F)(F)F)c2)c2c(C)nn(-c3cccc(F)c3)c2n1, the Potency was “inactive”.
N#Cc1cc(-c2nc(Nc3ccc(F)c(F)c3)c3ccccc3n2)ccn1 was tested, and the Potency was “inactive”.
In the case of O=C(O)c1ccc(CSc2nc3cccnc3n2Cc2cccc(F)c2)cc1, the Potency is reported as “inactive”.
COc1ccc(NC(=O)CSc2nnc(-c3nnn(-c4ccc(F)cc4)c3C)o2)cc1 was tested, and the Potency was “inactive”.
In the case of Cc1cn2nc(C(=O)NC3CCCC3)cc2c(N2CCSCC2)n1, the Potency is reported as “inactive”.
C/C(=C\CC[C@@H](C)[C@H]1CC(O)[C@@]2(C)C3CC[C@H]4C(C)(C)[C@@H](OC5OCC(O)C(O)C5OC5OC(CO)C(O)C(O)C5O)CC[C@@]45C[C@@]35CC(O)[C@]12C)C(=O)O (stereo partly specified) was tested, and the Potency was “inactive”.
In the case of O=C(Cn1nc2c(cc1=O)CCCCC2)NC1CCN(C(=O)c2cc3ccccc3[nH]2)CC1, the Potency is reported as “inactive”.
In the case of CC(C)(O)c1ccc2c(c1)C(=O)CC1[C@](C)(CO)CCC[C@]21C (stereo partly specified), the Potency is reported as “inactive”.
For CCOC(=O)c1cc2c(=O)n3ccccc3nc2n(CCCOC)c1=NC(=O)C(C)Oc1ccccc1 (stereo unspecified), the Potency was “inactive”.
